Data published in PubChem BioAssay (Tox21).
Unmarked numbers belong to inactive results. Inconclusive results are not listed. A call without a number means that no potency is given here. The source made the active and inactive calls. Unless noted, calls follow the shape of the dose curve; as a rule, active = well fitted curve in the direction sought with a large enough effect in the repeat runs; inconclusive = weak or mixed curves; inactive = no such curve, though single readings can be large; an effect the other way counts as inactive or inconclusive.

Key:
[1] = qHTS assay for small molecule agonists of the p53 signaling pathway (AID 651631; calls by dose curve; also: nearly all actives have a fitted effect of over 15% in size)
Outline: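 Testing took place in human colorectal HCT-116 cells with stable p53RE-driven beta-lactamase. After 16 h of compound exposure at 37 °C, a FRET substrate was added and fluorescence recorded 2 h later.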

[2] = qHTS assay for small molecules that induce genotoxicity in human embryonic kidney cells expressing luciferase-tagged ATAD5 (AID 651632); also: nearly all actives have a fitted effect of over 15% in size
Outline: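 Reporter cells (HEK293T) express luciferase-tagged ATAD5, a protein that accumulates after DNA damage. Treat 16 hr at 37C/5% CO2, add Amplite, wait 30 min at RT, and read luminescence.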

[3] = qHTS assay for small molecule agonists of the p53 signaling pathway - cell viability (AID 651633; calls by dose curve; also: series mostly up to about 83 µM; nearly all actives have a fitted effect of over 30% in size)
Outline: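 p53RE-bla cells were treated with compound for 16 hours at 37 C. Cytotoxicity was then measured as CellTiter-Glo luminescence after 30 min at room temperature.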

[4] = qHTS assay for small molecules that induce genotoxicity in human embryonic kidney cells expressing luciferase-tagged ATAD5 - cell viability (AID 651634; calls by dose curve; also: nearly all actives have a fitted effect of over 25% in size)
Outline: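 Seeding of 2,000 HEK293T ATAD5-luciferase cells per well preceded pin-tool compound transfer. Plates sat 15.5 hr at 37C under 5% CO2, then fluorescence was read after 30 min with CellTiter-Fluor.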

[5] = qHTS assay for small molecule disruptors of the mitochondrial membrane potential - cell viability (AID 720634; calls by dose curve;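 also: human HepG2 liver cancer cells; series mostly up to about 83 µM; nearly all actives have a fitted effect of over 20% in size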)
Outline: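 Measuring cytotoxicity alongside mitochondrial potential, the screen quantified ATP by luminescence in HepG2 cells after 1 hr compound incubation and a 30 min room-temperature CellTiter-Glo step.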

[6] = qHTS assay for small molecule disruptors of the mitochondrial membrane potential (AID 720635); also: potency is read from the fitted curve at half-maximal effect
Outline: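 HepG2 cells exposed to compound 1 hr at 37C, then Mito-MPS dye 30 min. Ratio read of aggregate (540/590 nm) versus monomer (490/535 nm) fluorescence.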

[7] = qHTS assay to test for compound auto fluorescence at 590 nm (red) in HepG2 cells (AID 720674)
Outline: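 HepG2 cells, 2,000 per well in MEM with 10% FBS, attached overnight at 37 C, then got 23 nL compound or DMSO. After 1 hr at 37 C, 5% CO2, red fluorescence was read at 540/590 nm against Rose Bengal sodium as reference.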

[8] = qHTS assay to test for compound auto fluorescence at 535 nm (green) in HepG2 cells (AID 720675)
[9] = qHTS assay to test for compound auto fluorescence at 460 nm (blue) in HEK293 cells (AID 720678)
Outline: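 HEK293 cells (2,000 per well, medium with 10% dialyzed FBS) attached for 4-5 hr at 37C, then received compound and stood overnight at 37C, 5% CO2. Blue fluorescence was read at Ex/Em 405/460 nm and expressed relative to triamterene.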

[10] = qHTS assay to test for compound auto fluorescence at 590 nm (red) in HEK293 cells (AID 720679)
Outline: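 HEK293 cells (2,000/well, medium with 10% dialyzed FBS) attached for 4-5 hr at 37C, received 23 nL compound and were incubated overnight at 37C, 5% CO2. Red fluorescence was then read at 540/590nm Ex/Em, referenced to Rose Bengal sodium.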

[11] = qHTS assay to test for compound auto fluorescence at 535 nm (green) in HEK293 cells (AID 720680)
[12] = qHTS assay to test for compound auto fluorescence at 460 nm (blue) in HEK293 cell free culture (AID 720681)
Outline: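 Compounds were added to cell-free DMEM with 10% FBS and fluorescence read directly. The blue channel used 405 nm excitation and 460 nm emission, with triamterene as the reference fluorophore.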

[13] = qHTS assay to test for compound auto fluorescence at 535 nm (green) in HEK293 cell free culture (AID 720682)
Outline: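 DMEM + 10% FBS, cell-free; cpd or DMSO pinned in; Ex485/Em535 read; output as fluorescein-equivalent signal.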

[14] = qHTS assay to test for compound auto fluorescence at 590 nm (red) in HEK293 cell free culture (AID 720683)
Outline: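 Cell-free wells of DMEM with 10% FBS received compound, and intrinsic fluorescence was read at excitation/emission 540/590 nm. Values expressed as equivalence to Rose Bengal sodium.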

[15] = qHTS assay to test for compound auto fluorescence at 590 nm (red) in HepG2 cell free culture (AID 720684)
Outline: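 Compounds are added to culture medium (MEM, 10% FBS) lacking cells, then fluorescence is read at excitation 540 nm, emission 590 nm, with Rose Bengal sodium as the equivalency standard.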

[16] = qHTS assay to test for compound auto fluorescence at 460 nm (blue) in HepG2 cell free culture (AID 720685)
Outline: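 Compound (23 nL) or DMSO pinned into cell-free MEM with 10% FBS; blue fluorescence read at 405/460 nm excitation/emission, expressed as auto-fluorescence equivalency to triamterene.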

[17] = qHTS assay to test for compound auto fluorescence at 535 nm (green) in HepG2 cell free culture (AID 720686)
[18] = qHTS assay to test for compound auto fluorescence at 460 nm (blue) in HepG2 cells (AID 720687)
Outline: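 HepG2 cells in MEM with 10% FBS, attached overnight at 37 C, were exposed to compound or DMSO for 1 hr at 37 C, 5% CO2. Blue fluorescence was read at 405/460 nm, with triamterene as reference fluorophore.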

[19] = target: Glucocorticoid receptor (Homo sapiens) (UniProt P04150); assay: qHTS assay to identify small molecule agonists of the glucocorticoid receptor (GR) signaling pathway (AID 720691; active = well fitted activation curve with a large enough effect in the signal ratio in the repeat runs, not every such curve was filed as active; the % refers to the signal ratio)
Outline: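 Reporter read-out: fluorescence intensity following 2 h room-temperature LiveBLAzer B/G FRET substrate loading. Prior step: GR-bla HeLa cells held 4 h, then treated 18 h at 37 C.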

[20] = target: Glucocorticoid receptor (Homo sapiens) (UniProt P04150); assay: qHTS assay to identify small molecule antagonists of the glucocorticoid receptor (GR) signaling pathway (AID 720692; active = well fitted inhibition curve with a large enough effect in the signal ratio in the repeat runs, not every such curve was filed as active; the % refers to the signal ratio)
Outline: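 Dexamethasone (5 nM final) stimulated a stably integrated GRE-beta-lactamase reporter in HeLa cells during 18 h co-incubation with compounds; signal was quantified as fluorescence intensity of B/G FRET substrate after 2 h.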

Chain of Glucocorticoid receptor (Homo sapiens) (P04150 whole entry, looked up): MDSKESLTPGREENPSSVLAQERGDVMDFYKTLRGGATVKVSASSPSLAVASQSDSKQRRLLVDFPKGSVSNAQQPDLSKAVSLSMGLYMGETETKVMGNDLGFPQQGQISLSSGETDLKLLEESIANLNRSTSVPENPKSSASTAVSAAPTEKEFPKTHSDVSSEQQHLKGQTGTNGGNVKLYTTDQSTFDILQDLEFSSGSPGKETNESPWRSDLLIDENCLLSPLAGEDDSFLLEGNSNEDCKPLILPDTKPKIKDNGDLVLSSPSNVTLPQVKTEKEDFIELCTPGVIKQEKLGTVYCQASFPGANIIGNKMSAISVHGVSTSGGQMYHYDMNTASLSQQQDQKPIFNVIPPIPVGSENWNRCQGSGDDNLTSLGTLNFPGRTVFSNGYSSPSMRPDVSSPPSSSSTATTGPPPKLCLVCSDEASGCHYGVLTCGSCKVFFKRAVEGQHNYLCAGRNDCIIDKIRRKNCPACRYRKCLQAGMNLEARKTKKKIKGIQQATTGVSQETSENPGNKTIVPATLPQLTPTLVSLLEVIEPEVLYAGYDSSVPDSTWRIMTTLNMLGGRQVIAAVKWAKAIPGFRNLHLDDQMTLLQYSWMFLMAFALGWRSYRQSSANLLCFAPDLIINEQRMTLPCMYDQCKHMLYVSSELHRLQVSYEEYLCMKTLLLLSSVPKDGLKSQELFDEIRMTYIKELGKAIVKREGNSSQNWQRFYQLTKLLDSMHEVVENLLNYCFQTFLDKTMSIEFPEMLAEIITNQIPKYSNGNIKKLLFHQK

| Structure (SMILES) | outcome [1] | Potency [2] | outcome [3] | Potency [4] | outcome [5] | Potency [6] | outcome [7] | outcome [8] | outcome [9] | outcome [10] | outcome [11] | outcome [12] | outcome [13] | outcome [14] | outcome [15] | outcome [16] | outcome [17] | outcome [18] | Potency [19] | outcome [20] |
| --- | --- | --- | --- | --- | --- | --- | --- | --- | --- | --- | --- | --- | --- | --- | --- | --- | --- | --- | --- | --- |
| COc1ccc(Br)c(C)c1 | inactive | inactive | inactive | inactive | inactive | inactive | inactive | inactive | inactive | inactive | inactive | inactive | inactive | inactive | inactive | inactive | inactive | inactive | – | – |
| CC(C)CC(=O)O | inactive | inactive | inactive | inactive | inactive | inactive | inactive | inactive | inactive | inactive | inactive | inactive | inactive | inactive | inactive | inactive | inactive | – | inactive | – |
| CC(C)CCCC(C)(C)O | inactive | inactive | inactive | inactive | inactive | inactive | inactive | inactive | inactive | inactive | inactive | inactive | inactive | inactive | inactive | inactive | inactive | inactive | – | – |
| CN=C(NC#N)Nc1ccc(C2=NNC(=O)CC2C)cc1 (configuration not stated) | inactive | inactive | inactive | inactive | inactive | inactive | inactive | inactive | inactive | inactive | inactive | inactive | inactive | – | inactive | inactive | inactive | – | – | – |
| CC(C)(C)c1n[nH]c(=S)n(N)c1=O | inactive | inactive | inactive | inactive | inactive | inactive | inactive | inactive | inactive | inactive | inactive | inactive | inactive | – | inactive | inactive | inactive | inactive | inactive | – |
| O=C(CS(=O)Cc1ccco1)NC/C=C\COc1cc(CN2CCCCC2)ccn1 (configuration not stated) | inactive | inactive | inactive | inactive | inactive | inactive | inactive | inactive | inactive | inactive | inactive | inactive | inactive | inactive | inactive | inactive | – | inactive | inactive | – |
| C=C(C)C(=O)OCCN(CC)CC | inactive | inactive | inactive | inactive | inactive | inactive | inactive | inactive | inactive | inactive | inactive | inactive | inactive | inactive | inactive | inactive | inactive | inactive | inactive | – |
| CCOC(=O)/C=C/c1ccccc1 | inactive | inactive | inactive | inactive | inactive | inactive | inactive | inactive | inactive | inactive | inactive | inactive | inactive | inactive | inactive | inactive | inactive | inactive | – | – |
| CCOc1cc(NC(C)=O)ccc1C(=O)OC | inactive | inactive | inactive | inactive | inactive | inactive | inactive | inactive | inactive | inactive | inactive | inactive | inactive | inactive | inactive | inactive | inactive | inactive | inactive | inactive |
| Cc1cc(C(C)(C)C)c(O)c(C)c1CC1=NCCN1 | inactive | inactive | inactive | inactive | inactive | inactive | inactive | inactive | inactive | inactive | inactive | inactive | inactive | – | inactive | inactive | inactive | inactive | inactive | inactive |
| CCCN1C[C@H](CSC)C[C@@H]2c3cccc4[nH]cc(c34)C[C@H]21 | inactive | inactive | inactive | inactive | inactive | inactive | inactive | inactive | inactive | inactive | inactive | inactive | inactive | – | inactive | inactive | inactive | inactive | inactive | – |
| CCN1CCc2nc(N)oc2CC1 | inactive | inactive | inactive | inactive | inactive | inactive | inactive | inactive | inactive | inactive | inactive | inactive | inactive | inactive | inactive | inactive | – | inactive | inactive | – |
| Cc1cc(NC(=O)C2=C(O)c3ccccc3S(=O)(=O)N2C)no1 | inactive | inactive | inactive | inactive | inactive | 2660 nM (active) | inactive | inactive | inactive | inactive | inactive | inactive | inactive | inactive | inactive | inactive | – | inactive | inactive | inactive |
